Measurements as given in PubChem BioAssay (NCI).
About 79,000 compounds went through this panel and 15% of them were active in at least one assay; those are over-represented in the sample as a whole. Values without a mark were called inactive. Activity calls are given as the source filed them. Cut-off read from the data, not from the text of the source: active = growth inhibition above about 70%; inactive = the rest.

Legend:
[1] = NCI Yeast Anticancer Drug Screen. Data for the rad50 strain (AID 155);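 note: 0% = growth of vehicle-only cultures of the same strain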; conditions: S. cerevisiae rad50 strain growth inhibition; at 50.0 µM; active compounds read high
How it was run: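 Readout: growth inhibition relative to vehicle-treated cultures. Compound exposure was carried out in a genetically defined yeast strain deficient in DNA damage repair.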

[2] = NCI Yeast Anticancer Drug Screen. Data for the mec2-1 strain (AID 157); conditions: S. cerevisiae mec2-1 strain, at 50.0 µM, active compounds read high
How it was run: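 Each compound was tested on mec2-1 yeast, a strain altered in DNA damage repair or cell cycle control. Growth inhibition is reported relative to vehicle.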

[3] = NCI Yeast Anticancer Drug Screen. Data for the sgs1 mgt1 strain (AID 161);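 note: 0% = growth of cultures given vehicle only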; conditions: S. cerevisiae sgs1 mgt1 strain, at 50.0 µM, active compounds read high
How it was run: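 Mutant yeast exposed to compound; growth scored against vehicle-only wells.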

[4] = NCI Yeast Anticancer Drug Screen. Data for the cln2 rad14 strain (AID 165);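 note: 0% = growth equal to vehicle treated cultures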; conditions: S. cerevisiae cln2 rad14 strain, at 50.0 µM, active compounds read high
How it was run: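 Test compounds were added to cln2 rad14 yeast cultures; inhibition of growth was then determined by comparison with vehicle treatment.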

[5] = NCI Yeast Anticancer Drug Screen. Data for the bub3 strain (AID 167); conditions: S. cerevisiae bub3 mutant strain, at 50.0 µM, active compounds read high
How it was run: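 Readout: yeast growth inhibition, expressed relative to vehicle-only wells. The test organism is a mutant strain from a panel with lesions in DNA repair or checkpoint genes.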

[6] = NCI Yeast Anticancer Drug Screen. Data for the mlh1 rad18 strain (AID 175); conditions: S. cerevisiae mlh1 rad18 strain growth inhibition; at 50.0 µM; active compounds read high
How it was run: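 Inhibition values reflect reduced growth of mutant yeast versus vehicle-treated controls following compound exposure; the mutations affect DNA damage repair.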

| Structure (SMILES) | growth inhibition [1] | growth inhibition [2] | growth inhibition [3] | growth inhibition [4] | growth inhibition [5] | growth inhibition [6] |
| --- | --- | --- | --- | --- | --- | --- |
| CC(C)(C)C1CCC2c3c([nH]c4ccccc34)C3C(=O)N(c4ccc(Cl)cc4)C(=O)C3C2C1 (stereo not given) | 37.6% | -20% | -6.1% | -44.4% | -25.4% | -13.2% |
| Clc1ccccc1C(CI)c1ccccc1Cl | 25.6% | 9.75% | 15.2% | 13.4% | -1.2% | 10.1% |
| O=COCCO | -12.6% | -5.6% | 7.6% | -9.85% | 1.75% | -9.1% |
| COC(=O)Cc1c(C(C)=O)[nH]c2ccccc12 | 19.5% | 9.2% | 4.35% | 20.6% | 4.25% | 13.1% |
| O=C(O)C(SSC(C(=O)O)(c1ccccc1)c1ccccc1)(c1ccccc1)c1ccccc1 | 71.8% (active) | 21.5% | 54.6% | 36% | 12% | 38% |
| NC1=NCCN1 | 31.9% | 11.3% | 3.5% | -1.85% | 16.8% | 24.3% |
| Cc1ccc(-n2cnc3c(=O)[nH]cnc32)cc1N | -12.6% | 5.45% | 3.3% | -9.9% | -6.25% | 11.2% |
| CCN(CC)c1ccccc1C | 21.1% | 9.9% | -5.2% | -4.95% | 2.25% | -0.2% |
| CCOc1ccccc1NC(=O)CC(=O)N1N=C(C)C(N=Nc2ccccc2C(=O)O)C1=O (stereo not given) | 18.1% | 3.5% | 1.6% | -2.3% | -3.35% | 17.6% |
| O=c1[nH]c2ccccc2nc1/C=C/NC(=S)Nc1ccccc1 | -11.4% | -18.1% | -20% | 6% | -0.95% | -2.2% |
| Nc1nc(-c2cccc(S(=O)(=O)O)c2)c([N+](=O)[O-])c(=O)[nH]1 | -10% | -8.05% | -15.7% | 10.2% | -24.6% | 17.6% |
| CC(=O)Nc1cc(OC(C)=O)nc2c1CCC2 | 14.2% | -0.05% | -5.5% | 7.95% | -1.05% | 11.6% |
| CCCOC(=O)C1(C)CCC(=O)O1 (stereo not given) | 3.7% | 6.1% | 23.4% | -19.9% | -13.2% | -8.85% |
| Cc1cc(C(=O)C[n+]2ccccc2)c(CN2C(=O)c3ccccc3C2=O)c(=O)n1C | 14.8% | -14.3% | -3.9% | -19.1% | 6.3% | 6.55% |
| CC1CN=C(c2c(O)ccc3ccccc23)S1 (stereo not given) | 42.9% | 31.5% | 79.8% (active) | 26.8% | 34.4% | 61.3% |
| Cc1ccc(/C=c2\cc3oc(=O)c4cccc(c4-3)c2=O)cc1 | -5.3% | 18.1% | 58.6% | 23.6% | 44% | 19.1% |
| CCOc1ccccc1Nc1nc(C)c(C(=O)CC(=O)C(=O)Nc2ccccc2)s1 | 45.9% | 5.4% | 28.2% | 9.45% | 29.9% | 12.9% |
| Cc1ccc(C)c(NC(=O)CCC(=O)C(C#N)c2nc3ccccc3s2)c1 (stereo not given) | 25.9% | -3.3% | -5.15% | 17.6% | 3.7% | -5.7% |
| CN(C)c1ccccc1N(C)C | 5.5% | -15.4% | -14.9% | -8.2% | -1.35% | -13% |
| C/C(=N/Nc1ccc([N+](=O)[O-])cc1[N+](=O)[O-])C1CC2CCC1C2 (stereo not given) | -17.4% | 2.05% | 2.1% | -4.3% | 3% | -16.6% |

| Structure (SMILES) | growth inhibition [1] | growth inhibition [2] | growth inhibition [3] | growth inhibition [4] | growth inhibition [5] | growth inhibition [6] |
| --- | --- | --- | --- | --- | --- | --- |
| CC(C)(C)n1nc(C2CC2)cc1NC(=O)Nc1ccc(Cl)cc1 | -0.55% | -8.25% | -8.55% | 8.85% | -2.55% | 2.4% |
| O=C(ON(Cc1ccccc1)Cc1ccccc1)c1ccccc1 | -7.8% | 1.95% | 20.4% | -14.8% | 28.1% | 10.8% |
| CC(C/C=C(/C=O)C(C)CC(C)(C)C)CC(C)(C)C (stereo not given) | 43.9% | 20.2% | 36.3% | -24.1% | 4.85% | 61.8% |
| O=[N+]([O-])c1ccc(-c2cccc3ccccc23)c([N+](=O)[O-])c1 | 15.7% | 34.9% | 17.1% | 15.9% | 33.5% | 21.1% |
| N#CC12CC3(CCC1CCC1(C2)OCCO1)OCCO3 (stereo not given) | -13.8% | 2.65% | -3.9% | -6.65% | 4.3% | -1% |
| Fc1ccc(CN2COc3c(ccc4cccnc34)C2)c(F)c1 | 57.6% | 43.6% | 57.1% | 29.6% | 49% | 52.2% |
| Cn1cnc2nc(N)[nH]c(=O)c21 | 37.2% | 6.45% | 2.5% | -14.4% | -0.95% | 13.7% |
| Cc1nc2n(c1C(N)=O)CCS2 | 5.15% | -5.65% | -5% | -55.8% | -10.7% | -10.7% |
| CC1(C)C(CC(=O)O)CC1C(=O)O (stereo not given) | 10.4% | -0.7% | -27.4% | 11.2% | -34.6% | -1.4% |
| Cc1ccc(/C=N/NC(=O)c2ccccc2NC(=O)c2ccccc2)cc1 | 57.4% | 80.6% (active) | 85.4% (active) | 62% | 70.8% (active) | 69.8% |
| C=CC1C(C[C@@H]2c3cc(O)c(O)cc3CCN2C(C)=O)C(C(=O)OC)=CO[C@H]1OC1OC(CO)C(O)C(O)C1O (stereo not given in full) | -1.15% | -38.4% | -32.8% | 14.8% | -35% | 19.4% |
| Cn1c(=N)n(CC(=O)NC23CC4CC(CC(C4)C2)C3)c2ccccc21 | 11.8% | -15.4% | -26.9% | 2.75% | 2.2% | -11.6% |
| O=C(Oc1ccc(-c2ccc([N+](=O)[O-])cc2)cc1)c1ccccc1 | 29.8% | 3.9% | 17% | 15.4% | 19.9% | 8.25% |
| C1=Cc2c3c(c4c(c2C1)C=CC4)C=CC3 | -1.95% | -8.1% | -1.2% | -2.3% | -1.15% | 6.3% |
| O=C(Cc1ccc([N+](=O)[O-])c([N+](=O)[O-])c1CC(=O)C(=O)Nc1cc(Cl)ccc1Cl)C(=O)Nc1cc(Cl)ccc1Cl | -16% | -23.8% | -14.8% | 12.3% | 25.1% | -4.3% |
| CCCC(CCC)(C(=O)OCC)C(=O)OCC | 1.45% | 6.15% | -1.3% | -15.4% | -4.25% | 0.65% |
| CC1OC(OC2C(Oc3cc(O)c4c(c3)O[C@H](c3ccc(O)cc3)CC4=O)OC(CO)C(O)C2O)C(O)C(O)C1O (stereo not given in full) | 5.65% | -12% | -5.65% | -3.6% | -0.1% | -46.2% |
| CN(C)CCNC(=O)c1cccc2c(Nc3ccc(S(=O)(=O)N=C(N)N)cc3)c3ccccc3nc12 | -24.4% | -0.3% | -37% | 8.35% | -34.9% | 53.9% |
| CCOC(=O)Oc1ccc(C(=O)NCCC(C)C)cc1OCC | -11.8% | -10.3% | -8.1% | -69.2% | 25.8% | -6.8% |
| O=C(Nc1ccc(F)cc1)c1ccc(Cl)cc1Cl | -7.4% | -28.4% | -9% | 13.7% | -4.2% | -2.35% |
